Reference: the supplement of paper PMC10849652
Targets with a hit are over-represented here; the source holds about 7,900 in all. About 0.6% of all pairs of compound and target were hits. Values without a mark were called inactive.

Legend:
Experiment in all cases: log2 fold change, soluble protein after heating vs DMSO (PISA); higher = thermal stabilisation; K562 cells, 10 uM, 30 min; active = over 0.2 and 3.5 SD of the protein, either way, in both replicates (recomputed)
[1] = compound: C1=CC=C(C=C1)[C@H](COC2=CC3=C(C=C2)NC(=O)N3)NC(=O)C4=CC=CN(C4=O)CC5=CC(=C(C=C5)F)F
Method in brief: (§1)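 K562 cells at 2×10^6 cells/mL were exposed to 10 μM compound for 30 min, then aliquots were heated for 3 min across 48°C-58°C, pooled, and extracted in PBS containing 0.5% NP-40 at 4°C. The supernatant after 21,000xg for 90 min was taken as soluble protein and measured by TMTpro 16plex LC-MS/MS with channel sums equalised. Thermal stability is reported relative to control samples, with values from duplicates. Fold changes are given on a log2 scale.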

[2] = compound: CC1=C(SC2=C1C(=N[C@H](C3=NN=C(N32)C)CC(=O)N)C4=CC=C(C=C4)Cl)C
Method in brief: as §1

[3] = compound: CC1=C2C(=CC=C1)N=C(N(C2=O)C3=CC=CC=C3C)CN4C=NC5=C(N=CN=C54)N
Method in brief: as §1

[4] = compound: Cc1sc2c(c1C)C(c1ccc(Cl)cc1)=N[C@@H](CC(=O)OC(C)(C)C)c1nnc(C)n1-2
Method in brief: as §1

[5] = compound: c1ccc([C@@H]2C[C@H]2NC2CCNCC2)cc1
Method in brief: as §1

UniProt P04114, sequence (P04114 whole entry, looked up): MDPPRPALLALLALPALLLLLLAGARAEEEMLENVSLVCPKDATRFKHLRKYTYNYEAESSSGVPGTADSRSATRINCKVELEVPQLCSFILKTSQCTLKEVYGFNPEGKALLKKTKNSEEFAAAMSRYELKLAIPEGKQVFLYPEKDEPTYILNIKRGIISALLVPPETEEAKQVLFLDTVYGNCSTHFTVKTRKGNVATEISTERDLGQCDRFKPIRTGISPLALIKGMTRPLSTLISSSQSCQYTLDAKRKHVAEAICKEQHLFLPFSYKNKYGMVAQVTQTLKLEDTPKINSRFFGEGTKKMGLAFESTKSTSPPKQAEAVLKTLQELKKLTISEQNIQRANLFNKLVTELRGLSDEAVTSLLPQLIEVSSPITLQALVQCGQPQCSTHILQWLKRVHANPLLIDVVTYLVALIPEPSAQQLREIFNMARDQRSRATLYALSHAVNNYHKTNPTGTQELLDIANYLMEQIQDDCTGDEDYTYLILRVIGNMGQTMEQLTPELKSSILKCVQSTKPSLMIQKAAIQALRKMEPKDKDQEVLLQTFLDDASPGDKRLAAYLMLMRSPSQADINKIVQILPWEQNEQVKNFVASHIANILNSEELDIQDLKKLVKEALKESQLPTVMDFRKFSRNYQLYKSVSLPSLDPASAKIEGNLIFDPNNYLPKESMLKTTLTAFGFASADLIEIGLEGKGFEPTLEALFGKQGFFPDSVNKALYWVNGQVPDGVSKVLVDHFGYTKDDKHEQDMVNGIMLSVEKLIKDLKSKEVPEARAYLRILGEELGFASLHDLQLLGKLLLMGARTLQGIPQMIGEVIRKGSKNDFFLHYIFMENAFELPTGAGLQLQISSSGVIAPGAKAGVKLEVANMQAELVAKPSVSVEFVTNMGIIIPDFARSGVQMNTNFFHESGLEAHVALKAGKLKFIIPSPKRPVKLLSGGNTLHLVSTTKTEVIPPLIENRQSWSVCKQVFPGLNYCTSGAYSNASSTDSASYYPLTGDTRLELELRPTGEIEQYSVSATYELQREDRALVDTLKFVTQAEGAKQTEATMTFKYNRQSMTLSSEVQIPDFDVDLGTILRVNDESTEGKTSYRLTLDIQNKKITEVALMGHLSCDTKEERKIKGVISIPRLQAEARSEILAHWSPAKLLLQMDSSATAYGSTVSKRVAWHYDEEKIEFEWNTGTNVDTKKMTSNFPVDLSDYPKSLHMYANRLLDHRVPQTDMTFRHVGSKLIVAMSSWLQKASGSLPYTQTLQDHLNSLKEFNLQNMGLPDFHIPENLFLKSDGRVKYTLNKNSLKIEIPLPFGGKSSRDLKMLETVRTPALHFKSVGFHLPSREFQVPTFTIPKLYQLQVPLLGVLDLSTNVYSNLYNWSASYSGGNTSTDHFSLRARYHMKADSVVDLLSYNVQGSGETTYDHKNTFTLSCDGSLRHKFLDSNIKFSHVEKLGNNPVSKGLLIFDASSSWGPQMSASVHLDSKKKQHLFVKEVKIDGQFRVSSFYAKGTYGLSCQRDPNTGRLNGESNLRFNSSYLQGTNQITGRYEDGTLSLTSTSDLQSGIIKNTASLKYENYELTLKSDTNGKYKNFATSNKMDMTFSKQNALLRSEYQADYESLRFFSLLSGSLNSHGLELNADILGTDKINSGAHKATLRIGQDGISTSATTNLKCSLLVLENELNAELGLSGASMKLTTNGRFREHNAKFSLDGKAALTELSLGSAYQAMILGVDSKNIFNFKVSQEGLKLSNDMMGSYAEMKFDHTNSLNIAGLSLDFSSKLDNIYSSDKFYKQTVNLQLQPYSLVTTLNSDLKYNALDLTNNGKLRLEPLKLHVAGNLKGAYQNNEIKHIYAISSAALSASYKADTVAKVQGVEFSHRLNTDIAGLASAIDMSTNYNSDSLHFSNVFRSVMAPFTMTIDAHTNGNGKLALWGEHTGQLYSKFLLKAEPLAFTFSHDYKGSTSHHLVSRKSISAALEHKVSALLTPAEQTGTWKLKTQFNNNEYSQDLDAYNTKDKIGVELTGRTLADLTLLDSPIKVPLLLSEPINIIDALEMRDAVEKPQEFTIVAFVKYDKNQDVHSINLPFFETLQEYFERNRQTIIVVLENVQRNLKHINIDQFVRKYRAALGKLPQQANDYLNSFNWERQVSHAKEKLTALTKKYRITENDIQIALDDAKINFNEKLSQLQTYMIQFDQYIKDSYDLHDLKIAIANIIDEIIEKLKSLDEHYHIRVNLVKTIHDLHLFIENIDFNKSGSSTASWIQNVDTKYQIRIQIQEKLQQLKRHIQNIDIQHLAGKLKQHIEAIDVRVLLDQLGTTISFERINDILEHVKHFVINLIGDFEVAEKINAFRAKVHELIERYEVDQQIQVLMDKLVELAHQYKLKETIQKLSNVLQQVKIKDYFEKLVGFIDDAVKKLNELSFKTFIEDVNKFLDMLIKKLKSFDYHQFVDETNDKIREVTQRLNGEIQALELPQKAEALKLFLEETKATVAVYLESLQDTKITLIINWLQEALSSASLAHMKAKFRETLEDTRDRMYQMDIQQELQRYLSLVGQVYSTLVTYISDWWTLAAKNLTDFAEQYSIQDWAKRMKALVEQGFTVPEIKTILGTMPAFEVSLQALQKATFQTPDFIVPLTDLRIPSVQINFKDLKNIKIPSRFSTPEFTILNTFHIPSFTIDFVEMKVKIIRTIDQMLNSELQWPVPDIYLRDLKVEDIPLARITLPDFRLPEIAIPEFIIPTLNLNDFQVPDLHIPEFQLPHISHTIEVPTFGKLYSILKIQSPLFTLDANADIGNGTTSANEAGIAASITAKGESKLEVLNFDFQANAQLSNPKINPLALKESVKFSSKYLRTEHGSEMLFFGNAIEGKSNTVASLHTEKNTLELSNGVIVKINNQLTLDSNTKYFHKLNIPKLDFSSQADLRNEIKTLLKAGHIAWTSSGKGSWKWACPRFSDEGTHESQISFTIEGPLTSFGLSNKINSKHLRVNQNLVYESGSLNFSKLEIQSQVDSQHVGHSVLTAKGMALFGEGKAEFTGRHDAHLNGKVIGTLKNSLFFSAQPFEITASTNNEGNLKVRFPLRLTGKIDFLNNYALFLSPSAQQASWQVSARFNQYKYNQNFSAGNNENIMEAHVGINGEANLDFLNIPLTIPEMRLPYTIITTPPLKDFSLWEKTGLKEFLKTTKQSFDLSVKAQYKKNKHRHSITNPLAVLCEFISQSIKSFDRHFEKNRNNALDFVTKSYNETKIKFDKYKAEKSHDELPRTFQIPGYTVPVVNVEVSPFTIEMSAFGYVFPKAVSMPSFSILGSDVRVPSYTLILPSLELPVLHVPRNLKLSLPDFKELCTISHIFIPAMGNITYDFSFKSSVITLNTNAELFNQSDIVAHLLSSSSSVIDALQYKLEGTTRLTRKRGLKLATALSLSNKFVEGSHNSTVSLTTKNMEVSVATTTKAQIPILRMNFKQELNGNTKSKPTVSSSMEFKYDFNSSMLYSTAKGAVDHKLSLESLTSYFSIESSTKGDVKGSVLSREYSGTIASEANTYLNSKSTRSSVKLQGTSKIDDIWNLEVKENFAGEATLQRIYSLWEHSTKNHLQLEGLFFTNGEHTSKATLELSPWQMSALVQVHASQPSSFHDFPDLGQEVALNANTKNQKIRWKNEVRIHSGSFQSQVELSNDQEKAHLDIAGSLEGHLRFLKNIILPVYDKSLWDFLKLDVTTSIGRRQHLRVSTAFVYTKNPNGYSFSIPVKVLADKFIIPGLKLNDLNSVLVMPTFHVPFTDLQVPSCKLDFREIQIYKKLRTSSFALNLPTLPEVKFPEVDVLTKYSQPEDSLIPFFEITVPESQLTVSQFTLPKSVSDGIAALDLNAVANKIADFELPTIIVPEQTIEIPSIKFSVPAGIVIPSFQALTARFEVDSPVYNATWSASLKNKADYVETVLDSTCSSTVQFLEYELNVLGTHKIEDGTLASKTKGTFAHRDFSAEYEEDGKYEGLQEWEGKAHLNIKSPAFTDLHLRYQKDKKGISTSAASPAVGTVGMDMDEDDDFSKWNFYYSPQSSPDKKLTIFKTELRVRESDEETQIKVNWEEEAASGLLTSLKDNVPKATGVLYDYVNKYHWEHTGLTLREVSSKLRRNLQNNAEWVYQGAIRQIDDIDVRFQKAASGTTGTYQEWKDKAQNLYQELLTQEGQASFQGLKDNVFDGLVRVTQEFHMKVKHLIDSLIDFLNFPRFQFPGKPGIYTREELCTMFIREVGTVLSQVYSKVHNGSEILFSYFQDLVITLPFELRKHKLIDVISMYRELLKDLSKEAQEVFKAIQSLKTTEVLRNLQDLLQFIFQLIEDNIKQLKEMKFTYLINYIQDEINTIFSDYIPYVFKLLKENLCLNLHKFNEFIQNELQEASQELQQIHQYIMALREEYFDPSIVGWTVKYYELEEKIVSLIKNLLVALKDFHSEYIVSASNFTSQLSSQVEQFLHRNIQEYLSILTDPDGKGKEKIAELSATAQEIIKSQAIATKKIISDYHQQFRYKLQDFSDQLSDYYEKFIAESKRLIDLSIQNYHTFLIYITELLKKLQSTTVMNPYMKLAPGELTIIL
UniProt P42330, sequence (P42330 whole entry, looked up): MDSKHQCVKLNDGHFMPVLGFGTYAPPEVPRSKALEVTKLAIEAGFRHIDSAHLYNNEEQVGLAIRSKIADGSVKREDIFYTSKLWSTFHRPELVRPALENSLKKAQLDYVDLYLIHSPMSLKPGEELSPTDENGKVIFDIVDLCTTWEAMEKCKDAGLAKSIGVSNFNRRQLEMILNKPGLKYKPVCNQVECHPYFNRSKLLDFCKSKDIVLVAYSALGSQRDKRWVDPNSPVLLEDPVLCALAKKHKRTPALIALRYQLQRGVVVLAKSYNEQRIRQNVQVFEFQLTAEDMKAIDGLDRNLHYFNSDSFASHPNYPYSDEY
UniProt Q8WUW1, sequence (Q8WUW1 whole entry, looked up): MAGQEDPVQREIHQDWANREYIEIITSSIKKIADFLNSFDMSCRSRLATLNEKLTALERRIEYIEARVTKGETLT
UniProt Q9Y2Y0, sequence (Q9Y2Y0 whole entry, looked up): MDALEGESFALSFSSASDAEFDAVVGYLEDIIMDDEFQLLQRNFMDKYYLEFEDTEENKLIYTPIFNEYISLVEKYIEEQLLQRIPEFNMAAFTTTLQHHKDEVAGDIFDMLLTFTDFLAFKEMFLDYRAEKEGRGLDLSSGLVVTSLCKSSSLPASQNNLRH

Target | log2 fold change [1] | log2 fold change [2] | log2 fold change [3] | log2 fold change [4] | log2 fold change [5]
BRD2 isoform 2 (UniProt P25440) | -0.257 | 2.34 (active) | 0.092 | 2.33 (active) | 0.029
ATP1A1 (UniProt P05023) | 0.009 | 0.051 | -0.045 | 0 | -0.01
ACOX3 (UniProt O15254) | 0.015 | 0.238 | -0.185 | 0.131 | 0.077
BAIAP2 (UniProt Q9UQB8) | -0.019 | 0.071 | 0.072 | 0.014 | 0.002
ALG11 (UniProt Q2TAA5) | 0.001 | 0.085 | 0.144 | -0.051 | -0.021
APOB (UniProt P04114) | 0.041 | 0.028 | 0.055 | 0.034 | -0.013
AKR1C3 (UniProt P42330) | 0.155 | 0.049 | 0.132 | -0.038 | -0.156
BOP1 (UniProt Q14137) | 0.096 | -0.099 | 0.01 | -0.036 | -0.01
ACSL3 (UniProt O95573) | -0.05 | 0.068 | 0.028 | -0.014 | -0.036
ALKBH4 (UniProt Q9NXW9) | 0.023 | -0.063 | -0.078 | 0.079 | -0.033
ATAD1 (UniProt Q8NBU5) | 0.016 | 0.055 | 0.063 | -0.027 | -0.02
BRK1 isoform 2 (UniProt Q8WUW1) | 0.018 | -0.018 | 0.025 | -0.055 | -0.013
ADD1 isoform 3 (UniProt P35611) | 0.01 | -0.003 | 0 | -0.014 | 0.024
ACADM isoform 2 (UniProt P11310) | 0.007 | 0.024 | -0.015 | -0.016 | -0.031
ATF1 (UniProt P18846) | -0.054 | 0.11 | -0.001 | -0.014 | -0.391 (active)
ATP11A (UniProt P98196) | 0.001 | -0.003 | 0.085 | -0.034 | 0.062
ARL2BP (UniProt Q9Y2Y0) | -0.076 | 0 | 0.14 | 0.069 | 0.017
ATP6V1H (UniProt Q9UI12) | -0.003 | 0.065 | 0.029 | -0.019 | -0.116
ATRN (UniProt O75882) | -0.011 | -0.031 | 0.027 | -0.055 | 0.006
AAMP (UniProt Q13685) | -0.015 | -0.013 | 0.014 | -0.032 | 0.021
ABCB6 (UniProt Q9NP58) | 0.001 | 0.003 | 0.05 | -0.049 | 0.012
ATP9B (UniProt O43861) | -0.092 | -0.001 | 0.055 | -0.048 | 0.071
AGPAT3 isoform 3 (UniProt Q9NRZ7) | -0.012 | 0.064 | 0.021 | -0.048 | -0.024
ABHD11 (UniProt Q8NFV4) | -0.008 | 0.127 | 0.136 | -0.12 | -0.037
ARHGAP1 (UniProt Q07960) | -0.02 | 0.023 | 0.047 | -0.005 | 0.002
ATP13A3 (UniProt Q9H7F0) | -0.038 | 0.008 | 0.016 | 0.018 | -0.101
AGRN (UniProt O00468) | 0.06 | 0.154 | 0.043 | -0.038 | 0.028
